Test results: the supplement of paper PMC6992640
± gives the standard deviation of the averaged measurements.

Columns and labels:
Assay in all cases: cell viability (% of vehicle); higher = less cytotoxic
Settings in all cases: 10 µM; 72 h
HCI01 = system: HCI01 (cells of a triple-negative basal-like breast cancer xenograft)
HCI03 = system: HCI03 (cells of an ER-positive luminal breast cancer xenograft)
HCI09 = system: HCI09 (cells of a triple-negative luminal androgen receptor type breast cancer xenograft)
HCI11 = system: HCI11 (cells of an ER-positive luminal breast cancer xenograft)
HCI13 = system: HCI13 (cells of an ER-positive luminal breast cancer xenograft)
HCI16 = system: HCI16 (cells of a triple-negative basal-like breast cancer xenograft)
UCD52 = system: UCD52 (cells of a triple-negative basal-like breast cancer xenograft)
WHIM2 = system: WHIM2 (cells of a triple-negative basal-like breast cancer xenograft)
WHIM30 = system: WHIM30 (cells of a triple-negative basal-like breast cancer xenograft)
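Further: PDX cells carrying CMV promoter-driven luciferase, viability read as total photon flux per second by IVIS imaging following D-luciferin, vehicle control 0.1% DMSO.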

| SMILES | cell viability (HCI01) | cell viability (HCI03) | cell viability (HCI09) | cell viability (HCI11) | cell viability (HCI13) | cell viability (HCI16) | cell viability (UCD52) | cell viability (WHIM2) | cell viability (WHIM30) |
| --- | --- | --- | --- | --- | --- | --- | --- | --- | --- |
| CCN1CCN(C(=O)NC(C(=O)NC2C(=O)N3C2SC(C)(C)C3C(=O)[O-])c2ccccc2)C(=O)C1=O.[Na+] (configuration not stated) [Piperacillin Sodium] | 109 ± 7.5 | 91.8 | 76.1 ± 26 | 92.6 | 88.4 ± 1.3 | 111 | 108 ± 17 | 105 ± 18 | 152 ± 15 |
| CC1CCOC2Cn3cc(C(=O)NCc4ccc(F)cc4F)c(=O)c(O)c3C(=O)N12 (configuration not stated) | 133 ± 25 | 110 | 139 ± 35 | 137 | 74.39 ± 0.7 | 124 | 139 ± 20 | 120 ± 15 | 176 ± 20 |
| CSc1nc2cc(Oc3cccc(Cl)c3Cl)c(Cl)cc2[nH]1 [Triclabendazole] | 99.7 ± 4.9 | 108 | 83 ± 23 | 97.1 | 47.9 ± 7.4 | 127 | 89.2 ± 6.4 | 124 ± 34 | 134 ± 14 |
| Cl.c1ccc(CN(CC2=NCCN2)c2ccccc2)cc1 [Antazoline HCl] | 133.9 ± 0.91 | 123 | 103 ± 1.1 | 119 | 109 ± 9.2 | 144 | 66.7 ± 18 | 92.52 ± 0.86 | 102 ± 8.3 |
| CC(C)(C)NCC(O)COc1cccc2c1CCC(O)=N2.Cl (configuration not stated) [Carteolol HCl] | 96.4 ± 13 | 144 | 97.3 ± 14 | 110 | 123 ± 1.9 | 115 | 114 ± 3.5 | 87.3 ± 17 | 116.5 ± 0.86 |
| Cc1cc(C)c2c(c1)C(N(Cc1cc(C(F)(F)F)cc(C(F)(F)F)c1)c1nnn(C)n1)CCCN2CC1CCC(C(=O)O)CC1 (configuration not stated) | 41.2 ± 16 | 135 | 61.9 ± 53 | 98.5 | 51.4 ± 8.7 | 139 | 119 ± 2.1 | 91.8 ± 4.9 | 110 ± 6.3 |
| COc1c(C)c2c(c(O)c1CC=C(C)CCC(=O)O)C(=O)OC2 [Mycophenolic acid] | 99.5 ± 27 | 93.3 | 77.8 ± 17 | 75.1 | 102 ± 9.5 | 104 | 94 ± 6.1 | 65.8 ± 7.6 | 151 ± 1.2 |
| [O-][n+]1cccc(CO)c1 [Mepiroxol] | 117 ± 13 | 119 | 105.2 ± 0.98 | 103 | 99.24 ± 0.22 | 97 | 90.9 ± 8.7 | 95.7 ± 9.9 | 139 ± 26 |
| NCC1OC(OC2C(CO)OC(OC3C(O)C(N)CC(N)C3OC3OC(CN)C(O)C(O)C3N)C2O)C(N)C(O)C1O.O=S(=O)(O)O (configuration not stated) [Neomycin sulfate] | 90.1 ± 22 | 135 | 91.8 ± 9.7 | 95.9 | 79.9 ± 2.5 | 111 | 92.9 ± 8.6 | 102 ± 7.7 | 95.9 ± 4.7 |
| COC(=O)C(Cc1ccccc1)NC(=O)C(N)CC(=O)O (configuration not stated) [Aspartame] | 120 ± 6.8 | 152 | 104 ± 3.9 | 119 | 161 ± 4.4 | 117 | 100 ± 21 | 131 ± 23 | 128 ± 6.7 |
| Br.CN(C)CCC[C@]1(c2ccc(F)cc2)OCc2cc(C#N)ccc21 [Citalopram hydrobromide] | 103 ± 25 | 138 | 93.7 ± 14 | 108 | 103 ± 6.7 | 129 | 106 ± 9 | 94.2 ± 24 | 87.9 ± 8.7 |
| CCCc1nc(C)c2c(=O)nc(-c3cc(S(=O)(=O)N4CCN(CC)CC4)ccc3OCC)[nH]n12 [Vardenafil] | 98.2 ± 24 | 169 | 113 ± 14 | 97.3 | 102 ± 5.5 | 127 | 109 ± 12 | 97.77 ± 0.38 | 107 ± 1.9 |
| COc1ccccc1OCC(O)CN1CCN(CC(=O)Nc2c(C)cccc2C)CC1.Cl.Cl (configuration not stated) [Ranolazine 2HCl] | 95.6 ± 9.7 | 124 | 102 ± 7.6 | 109 | 105 ± 6 | 138 | 85.7 ± 14 | 114 ± 1.7 | 158 ± 20 |
| CC[C@H](C)[C@@H]1NC(=O)[C@H](Cc2ccc(O)cc2)NC(=O)[C@@H](N)CSSC[C@@H](C(=O)N2CCC[C@H]2C(=O)N[C@@H](CC(C)C)C(=O)NCC(N)=O)NC(=O)[C@H](CC(N)=O)NC(=O)[C@H](CCC(N)=O)NC1=O [Oxytocin] | 116 ± 13 | 110 | 99.7 ± 2.2 | 69.2 | 134 ± 41 | 128 | 115 ± 1.7 | 126 ± 1.9 | 134 ± 8.1 |
| O=C([C@H](CCC/N=C(N)/N)NS(=O)(C1=C2NC[C@H](C)CC2=CC=C1)=O)N3[C@@H](C(O)=O)C[C@H](C)CC3 [Argatroban] | 116 ± 7.1 | 130 | 98 ± 6.5 | 116 | 95.2 ± 6 | 96.6 | 80.3 ± 7.5 | 98.9 ± 18 | 132 ± 14 |
| CCN(CC)CCOC(=O)c1ccc(N)cc1 [Procaine] | 99.4 ± 4.1 | 122 | 105 ± 23 | 87 | 96.765 ± 0.018 | 102 | 88.1 ± 3.5 | 97.3 ± 23 | 95.2 ± 24 |
| Cl.NC12CC3CC(CC(C3)C1)C2 [Amantadine HCl] | 136 ± 17 | 117 | 104 ± 1.4 | 98.7 | 120 ± 7.4 | 132 | 93.3 ± 2.1 | 107 ± 17 | 105 ± 1.4 |
| Cc1ncc([N+](=O)[O-])n1CCO [Metronidazole] | 91.9 ± 32 | 135 | 90.8 ± 28 | 89.6 | 104 ± 9 | 133 | 77.3 ± 7.2 | 81 ± 16 | 131 ± 4.7 |
